Reference: PubChem BioAssay AID1445 (SRMLSC, 2008)
About 910 (0.41%) of roughly 220,000 compounds were called active.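 How the source made its calls: active means primary inhibition above the hit cutoff, then over 50% inhibition at one or more dose response concentrations (cut at about 23% in these data, passing the limit was not always enough); inconclusive means conflicting primary data, or primary hits not chosen for dose response; inactive means low primary inhibition, or under 50% at every dose.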 Only a selection was taken, and actives are over-represented in it overall. Measured potencies and affinities stand elsewhere.

The compounds below were run against Aminopeptidase N (Plasmodium falciparum (isolate 3D7)) (UniProt O96935) (assay: malaria alanyl aminopeptidase activity blockers – biochemical, fluorogenic H-Leu-NHMec substrate, 1536-well (AID 1445;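 further: plate controls were DMSO full reaction for no effect and no enzyme background for full effect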)). Conditions: recombinant M1AAP, H-Leu-NHMec fluorogenic kinetic assay; at 30 µM, stronger effect = higher value unless noted.
Sequence of Aminopeptidase N (Plasmodium falciparum (isolate 3D7)) (O96935 whole entry, looked up): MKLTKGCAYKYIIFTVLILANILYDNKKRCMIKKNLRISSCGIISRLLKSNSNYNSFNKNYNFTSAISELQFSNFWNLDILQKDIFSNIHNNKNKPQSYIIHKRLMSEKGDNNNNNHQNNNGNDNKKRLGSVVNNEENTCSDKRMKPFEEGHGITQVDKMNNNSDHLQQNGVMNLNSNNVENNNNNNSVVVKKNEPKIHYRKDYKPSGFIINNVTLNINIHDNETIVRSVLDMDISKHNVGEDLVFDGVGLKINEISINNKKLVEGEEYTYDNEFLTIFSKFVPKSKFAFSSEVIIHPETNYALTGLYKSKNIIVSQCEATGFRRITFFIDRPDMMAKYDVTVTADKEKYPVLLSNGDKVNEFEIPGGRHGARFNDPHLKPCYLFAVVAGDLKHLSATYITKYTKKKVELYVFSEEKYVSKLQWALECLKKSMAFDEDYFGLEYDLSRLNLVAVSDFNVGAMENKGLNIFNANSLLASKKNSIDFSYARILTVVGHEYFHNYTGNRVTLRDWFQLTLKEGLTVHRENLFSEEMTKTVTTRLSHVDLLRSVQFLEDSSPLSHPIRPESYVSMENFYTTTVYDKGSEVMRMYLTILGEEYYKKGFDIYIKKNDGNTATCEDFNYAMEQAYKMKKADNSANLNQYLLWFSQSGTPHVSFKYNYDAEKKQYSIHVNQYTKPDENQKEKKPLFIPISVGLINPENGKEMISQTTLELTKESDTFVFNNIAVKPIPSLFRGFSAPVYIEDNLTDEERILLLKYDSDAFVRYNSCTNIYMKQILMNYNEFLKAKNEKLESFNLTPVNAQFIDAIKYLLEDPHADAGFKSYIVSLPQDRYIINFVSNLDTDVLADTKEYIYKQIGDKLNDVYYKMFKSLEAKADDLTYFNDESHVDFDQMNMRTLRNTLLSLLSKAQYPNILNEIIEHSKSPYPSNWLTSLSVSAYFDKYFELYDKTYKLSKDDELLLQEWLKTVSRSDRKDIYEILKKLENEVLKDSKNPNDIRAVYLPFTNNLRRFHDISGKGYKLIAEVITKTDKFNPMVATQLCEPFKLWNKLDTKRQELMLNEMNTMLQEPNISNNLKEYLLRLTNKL

| SMILES | inhibition |
| --- | --- |
| Cc1cc(C)c(S(=O)(=O)Nn2cnnc2)c(C)c1 | -1% (inactive) |
| O=C(/C=C\c1ccccc1OC(=O)c1ccccc1F)c1cc2ccccc2o1 | 6.93% (inactive) |
| CN(C)C(=O)c1c([N+](=O)[O-])c(C(C)(C)C)nn1C | 9.14% (inactive) |
| O=C1CCCN1CCC1CCCCN1Cc1nc(-c2cnccn2)no1 (centres undefined) | -4.06% (inactive) |
| S=C(c1ccc(Br)cc1)N1CCN(Cc2ccccc2)CC1 | 12.5% (inactive) |
| Cc1ccccc1NC(=O)CN1C(=O)S/C(=C\c2ccc(-c3cccc(C(=O)O)c3C)o2)C1=O | -2.06% (inactive) |
| COc1ccc(/C=N/N2C(=O)CSC2=S)cc1 | 10.4% (inactive) |
| CC(C)NS(=O)(=O)c1ccc(CCC(=O)Nc2ccc3c(c2)OCO3)cc1 | 9.11% (inactive) |
| COc1ccccc1-c1n[nH]c(=S)n1-c1ccccc1 | 2.6% (inactive) |
| CC(C)Oc1ccc2ccccc2c1C=O | 23.8% (active) |
| COc1ccc(N2CCN(C(=O)COc3ncnc4ccccc34)CC2)cc1 | 0.28% (inactive) |
| COc1cc(/C=C/C(=O)O)ccc1OCc1cnc(Cl)s1 | 0.41% (inactive) |
| CCOc1cc(OCC)nc(S(C)(=O)=O)n1 | 2.35% (inactive) |
| N#CC1=C(N)C2=CCCC[C@H]2[C@H](c2ccccc2)C1(C#N)C#N | 0.19% (inactive) |
| O=C(CCCCCN1C(=O)c2ccccc2C1=O)NCc1ccco1 | 19.7% (inactive) |
| COc1ccc(O)c(C(=O)c2cc(C#N)c(=O)n(-c3ccc(Cl)cc3)c2)c1 | 4.39% (inactive) |
| COc1cc(C(=S)N2CCCC2)ccc1OS(=O)(=O)c1ccc(NC(C)=O)cc1 | -0.31% (inactive) |
| COC(=O)c1cccc(NC(=O)C2COc3ccccc3O2)c1C (centres undefined) | 3.13% (inactive) |
| CCc1cc2c3c(c(=O)oc2cc1O)CCCC3 | 22.5% (inactive) |
| CCOc1cc(/C=C2/NC(=O)N(Cc3ccccc3F)C2=O)ccc1O | 9.55% (inactive) |
| Cc1ccc(N(CC(=O)NC(C)(C)C)C(=O)CS(=O)CC(=O)Nc2ccc3c(c2)OCO3)cc1 (centres undefined) | 8.92% (inactive) |
| Cc1cc(C)n(-c2ccc(C(=O)OCC(=O)c3c(N)n(C)c(=O)n(C)c3=O)cc2)n1 | 4.93% (inactive) |
| COc1ccc(N=C2NC(=O)/C(=C\c3ccco3)S2)cc1 | 6.07% (inactive) |
| COc1ccc2c(c1)OC13CCCCC1C2C(C(=O)c1ccccc1)C(=O)N3 (centres undefined) | -8.77% (inactive) |
